The list is not random: actives were taken first. Their share in the collection is about 2.4%.
CHT PAM – CHT positive allosteric modulators, primary screen, cell-based, membrane potential dye, choline EC20 | High affinity choline transporter 1 (Homo sapiens), Q9GZV3 | CHT-expressing cells; active compounds read high; LV-AA mutant CHT in HEK293 cells | B-score at 10 µM | actives 0.49% (n = 310,000);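 active means initial fluorescence not abnormally high and integrated response B-score, plate-corrected, over 3 SD above library mean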
Target sequence (Q9GZV3 whole entry, looked up): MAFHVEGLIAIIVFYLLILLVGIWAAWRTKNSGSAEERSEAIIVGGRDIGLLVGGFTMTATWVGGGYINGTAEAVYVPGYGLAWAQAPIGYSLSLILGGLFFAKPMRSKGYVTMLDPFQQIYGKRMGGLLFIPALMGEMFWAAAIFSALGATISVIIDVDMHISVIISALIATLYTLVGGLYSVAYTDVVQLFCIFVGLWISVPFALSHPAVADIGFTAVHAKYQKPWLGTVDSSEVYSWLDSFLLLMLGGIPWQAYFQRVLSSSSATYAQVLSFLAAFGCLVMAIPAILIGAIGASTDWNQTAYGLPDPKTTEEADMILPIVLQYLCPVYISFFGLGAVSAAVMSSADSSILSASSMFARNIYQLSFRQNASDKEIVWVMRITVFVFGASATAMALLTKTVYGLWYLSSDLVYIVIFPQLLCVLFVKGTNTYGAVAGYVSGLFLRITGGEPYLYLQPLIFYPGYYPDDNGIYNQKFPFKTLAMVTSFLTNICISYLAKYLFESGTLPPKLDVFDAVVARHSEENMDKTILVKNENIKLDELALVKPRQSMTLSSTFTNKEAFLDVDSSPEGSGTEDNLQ
CHT inh – inhibitors of human choline transporter CHT; High affinity choline transporter 1 (Homo sapiens), Q9GZV3; CHT-expressing cells, membrane potential dye, choline response; active compounds read low; B-score at 10 µM; actives 0.86% (n = 310,000);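 active means B-score over 3 SD under the library average, and starting fluorescence ratio not unusually high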;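 further: choline stimulus applied at its EC90 after an EC20 pre-addition; B-score computed on integrated fluorescence ratio after choline addition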
ANO1 activ – TMEM16A chloride channel activators or potentiators, primary screen, cell-based, HTS; HEK293 TMEM16A/YFP-H148Q/I152L, iodide quench fluorescence; active compounds read low; actives 0.3% (n = 340,000); B-score at 10 µM;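 active means fluorescence-ratio B-score plate-corrected deviation score at least 3 library SD below zero, with starting fluorescence score within 5 deviations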;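 further: channel opened by trigger with iodide after compound preincubation; score built on the fluorescence ratio of max minus min over baseline; more negative score means more quench and so TMEM16A activation or potentiation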
ANO1 block – TMEM16A chloride channel inhibitors, primary screen, cell-based, HTS; actives 1.2% (n = 310,000); HEK293 TMEM16A/YFP iodide influx fluorescence, ionomycin; normalized B-score (activity score, 25-100; higher = stronger inhibition) at 10 µM;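 active means ratio plate-corrected score three or more library SD toward inhibition, starting fluorescence score within five deviations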;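 further: score derived from kinetic fluorescence span divided by baseline fluorescence per well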
The depositor's hits bear a star; ! = a repeat was not active.

Screening Cc1nn(-c2ccccc2)nc1CNC(=O)c1ncoc1-c1ccccc1 returned CHT PAM inactive, CHT inh inactive, ANO1 activ -5.6* and ANO1 block inactive.
`CCC(C)NC(=O)c1cn(CCOC)c(=O)c2c1c1ccccc1n2C` (stereo not given) gave CHT PAM inactive, CHT inh inactive, ANO1 activ inactive and ANO1 block inactive.
O=C(/C=C/c1cccc(Cl)c1)N1CCC(Cc2ccccc2)CC1 was read as CHT PAM inactive, CHT inh inactive, ANO1 activ inactive and ANO1 block inactive.
For Cc1cc(N2CCC(C)CC2)nc(-c2ccccc2O)n1 the results were CHT PAM inactive, CHT inh inactive, ANO1 activ inactive and ANO1 block inactive.
CSc1nc2ccc(NS(=O)(=O)c3ccc(Br)s3)cc2s1 was read as CHT PAM inactive, CHT inh inactive, ANO1 activ inactive and ANO1 block 25*.
Screening COC(=O)c1ccc(CSc2nc(-c3ccco3)cc(C(F)(F)F)n2)o1 returned CHT PAM inactive, CHT inh inactive, ANO1 activ -5.1* and ANO1 block inactive.
For O=C(NCC1CCCO1)c1cc(S(=O)(=O)N2CCOCC2)ccc1Cl (stereo not given) the results were CHT PAM inactive, CHT inh inactive, ANO1 activ inactive and ANO1 block inactive.
For CC(Sc1ncnc2sccc12)C(=O)Nc1ccc(S(N)(=O)=O)cc1 (stereo not given) the results were ANO1 activ inactive.
Screening CCOC(=O)c1c(N)sc2c1CCN(CCc1ccccc1)C2 returned CHT PAM 8.1*, CHT inh inactive, ANO1 activ inactive and ANO1 block inactive.
For CCN(CC)CCOC(=O)c1ccc(NC(=O)c2ccc(Cl)c(S(=O)(=O)N3CCCCCC3)c2)cc1 the results were CHT PAM inactive, CHT inh inactive, ANO1 activ inactive and ANO1 block 25*.
For Cc1cc(=O)[nH]c(SCC(=O)Nc2ccc3c(c2)CCC3)c1C#N the results were ANO1 activ inactive.
`O=C(N/N=C/c1cc(Cl)cc(Cl)c1O)c1ccncc1` gave CHT PAM inactive, CHT inh inactive, ANO1 activ -8.8* and ANO1 block inactive.
COc1ccc(C(C(=O)NC2CCCC2)N(Cc2ccccc2)C(=O)c2nsc(Cl)c2Cl)cc1 (stereo not given) was read as CHT PAM inactive, CHT inh inactive, ANO1 activ inactive and ANO1 block inactive.
Screening COc1ccc(N=Cc2cc(Cl)ccc2O)cc1Cl returned CHT PAM inactive, CHT inh inactive, ANO1 activ inactive and ANO1 block inactive.
For Nc1cc(=O)[nH]c(SC/C=C/c2ccccc2)n1 the results were CHT PAM inactive, CHT inh inactive, ANO1 activ inactive and ANO1 block inactive.
Screening CN(C)Cc1c(C(=O)N/N=C/c2ccoc2)nnn1-c1nonc1N returned CHT PAM inactive, CHT inh inactive, ANO1 activ inactive and ANO1 block inactive.
Screening COc1ccccc1-c1cc(C(F)(F)F)nc(S(=O)(=O)CCCC(=O)N2CCOCC2)n1 returned CHT PAM inactive, CHT inh -5.1*, ANO1 activ inactive and ANO1 block inactive.
Clc1ccc(-n2ncc3c(NCC4CCCO4)ncnc32)cc1 (stereo not given) was read as CHT PAM inactive, CHT inh inactive, ANO1 activ inactive and ANO1 block inactive.
`COc1ccc(Cl)cc1NC(=O)C(C)Sc1nnc(C2CC2)n1C1CC1` (stereo not given) gave ANO1 activ inactive.
COc1ccc(CC(=O)NNC(=O)CSc2ccc(C)cc2)cc1 was read as CHT PAM inactive, CHT inh inactive, ANO1 activ -7.1* and ANO1 block inactive.
For O=C(Oc1cccc2c(=O)[nH]ccc12)c1ccccc1 the results were CHT PAM inactive, CHT inh inactive, ANO1 activ inactive and ANO1 block inactive.
For Cc1ccc(S(=O)(=O)CC(=O)Nc2nc(-c3ccccc3)cs2)cc1 the results were CHT PAM inactive, CHT inh inactive, ANO1 activ -5* and ANO1 block inactive.
COc1ccccc1N1CCN(c2ccc3ccccc3n2)CC1 was read as CHT PAM inactive, CHT inh inactive, ANO1 activ inactive and ANO1 block inactive.
`Cc1ccc(C(C)C)cc1OCC(=O)N/N=C/c1ccc2c(c1)OCCO2` gave CHT PAM inactive, CHT inh inactive, ANO1 activ inactive and ANO1 block 100*.
`CN1CCN(CCCN2c3ccccc3Sc3ccc(Cl)cc32)CC1` gave CHT PAM inactive, CHT inh inactive, ANO1 activ inactive and ANO1 block 25*!.
Screening Cc1c(C(=O)c2no[n+]([O-])c2C(=O)c2cnn(C)c2C)cnn1C returned CHT PAM inactive, CHT inh -5.9*, ANO1 activ inactive and ANO1 block inactive.
Screening COc1ccc(C(=O)NNC(=S)NC(=O)c2ccc(OC)cc2)cc1 returned CHT PAM inactive, CHT inh inactive, ANO1 activ inactive and ANO1 block inactive.
Nc1c(N2CCCC2)cc(Cl)c2nonc12 was read as CHT PAM inactive, CHT inh inactive, ANO1 activ inactive and ANO1 block inactive.
For Cc1cc(C(=O)NC2CCCc3c2cnn3-c2ccc(C(C)(C)C)cc2)nn1C (stereo not given) the results were CHT PAM inactive, CHT inh inactive, ANO1 activ inactive and ANO1 block 25*.
For CCOC(=O)C1(CCCCCCOc2ccc(Cl)cc2)CO1 (stereo not given) the results were CHT PAM inactive, CHT inh inactive and ANO1 block 25*.
For Cc1ccc(S(=O)OCC(=O)Nc2cc(Cl)ccc2N2CCOCC2)cc1 (stereo not given) the results were CHT PAM inactive, CHT inh inactive, ANO1 activ inactive and ANO1 block inactive.
For CCN(CC)Cc1c(C(=O)N/N=C/c2c(Cl)cccc2Cl)nnn1-c1nonc1N the results were CHT PAM inactive, CHT inh inactive, ANO1 activ inactive and ANO1 block inactive.
`CCOC(=O)C1CCCN(C(=O)N2CCOCC2)C1` (stereo not given) gave CHT PAM inactive, CHT inh inactive, ANO1 activ inactive and ANO1 block 25*.
COc1ccc(CNC(=O)CN2CCN(S(=O)(=O)c3cc(Br)ccc3Br)CC2)cc1OC was read as ANO1 activ inactive.

High-throughput results as filed in PubChem BioAssay.
